Results filed as inconclusive are left out. Active and inactive are the calls of the source. The calls were made as follows: active = hit-call score of the fitted dose curve at least 0.9, where 1 is the maximum; inconclusive = response in the unintended direction; inactive = score below 0.9.

We go through one molecule from PubChem BioAssay (EPA / NIEHS).

Assay [1] concerns the target THRB (gene 7068) (UniProt P10828). Kind of assay: TOX21_TRB_BLA_Antagonist_Followup_ratio: Tox21 Thyroid Hormone Receptor beta Antagonism Beta-lactamase (BLA) Follow-Up Assay, Ratio (AID 2283958). The procedure, abridged:
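HEK293T TRb-bla (GAL4 DBD + hTRβ LBD), 2% cs-FBS phenol red-free DMEM, 5 h attach; cpds 11-pt triplicate, 18 h 37C; CCF4-AM 2 h RT; 460/530 ratio vs DMSO; CellTiter-Glo viability same wells.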

Assay [2] is described as follows: TOX21_TRB_BLA_Antagonist_Followup_viability: Viability Assessment in the Tox21 Thyroid Hormone Receptor beta Antagonism Beta-lactamase (BLA) Follow-Up Assay (AID 2283961). The method, boiled down: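 TRβ-bla HEK293T (human TRβ LBD fused to GAL4 DBD), 3,000 cells/well, 2% charcoal-stripped FBS, phenol red-free medium; 18 h compound exposure, 37C; CellTiter-Glo 30 min RT; luminescence, loss-of-signal readout.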

Assay [3] concerns the target THRB (gene 7068) (UniProt P10828). Kind of assay: TOX21_TRB_COA_Antagonist_Followup_ratio: Tox21 Thyroid Hormone Receptor beta Antagonism through Coactivator Recruitment Follow-Up Assay, Ratio (AID 2283967). The procedure, abridged: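 Cell-free TR-FRET coactivator recruitment with GST-tagged TRβ LBD (5.0 nM) and fluorescein-labeled SRC-2 peptide (200 nM) detected by terbium anti-GST antibody (2 nM). The 520:495 nm emission ratio was normalized to DMSO (0%) and T3 (100%).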

The target of assay [4] is Retinoic acid receptor RXR-alpha (Homo sapiens) (UniProt P19793). Kind of assay: TOX21_TR_RXR_BLA_Antagonist_Followup_ratio: Tox21 Thyroid Hormone Receptor beta Retinoid X Receptor alpha (RXRa) Antagonism Beta-lactamase (BLA) Follow-Up Assay, Ratio (AID 2283972). The procedure, abridged: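 HEK293T RXRa-bla, 2% charcoal-stripped FBS medium, 16 h compound exposure at 37C, qHTS 11 conc x3. CCF4 FRET ratio ch2/ch1 (460:530), DMSO = baseline, loss-of-signal fit.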

The nature of assay [5]: TOX21_TR_RXR_BLA_Antagonist_Followup_viability: Viability Assessment in the Tox21 Thyroid Hormone Receptor beta Retinoid X Receptor alpha (RXRa) Antagonism Beta-lactamase (BLA) Follow-Up Assay (AID 2283979). The procedure, abridged: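 RXRa-UAS-bla HEK293T cells seeded 2,500/well in phenol red-free DMEM with 2% charcoal-stripped FBS, attached 5 h, then exposed to compounds at 11 concentrations in triplicate for 16 h at 37C/5% CO2. Viability read by CellTiter-Glo ATP luminescence; bidirectional fit versus DMSO.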

Sequence of THRB (gene 7068) (P10828 whole entry, looked up, the tested form may be a part): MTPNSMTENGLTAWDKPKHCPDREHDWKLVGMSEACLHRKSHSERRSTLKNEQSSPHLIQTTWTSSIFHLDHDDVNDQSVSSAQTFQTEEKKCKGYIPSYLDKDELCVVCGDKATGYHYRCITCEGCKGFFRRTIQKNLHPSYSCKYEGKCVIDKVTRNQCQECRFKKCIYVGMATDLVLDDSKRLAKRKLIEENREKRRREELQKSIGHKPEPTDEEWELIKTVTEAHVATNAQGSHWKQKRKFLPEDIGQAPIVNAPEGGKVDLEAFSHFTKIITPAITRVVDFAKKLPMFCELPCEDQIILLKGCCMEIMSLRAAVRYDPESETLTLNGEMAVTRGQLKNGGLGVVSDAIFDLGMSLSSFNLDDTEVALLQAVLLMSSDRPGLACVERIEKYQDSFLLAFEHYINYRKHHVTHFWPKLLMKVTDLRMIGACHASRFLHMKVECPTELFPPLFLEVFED
Sequence of Retinoic acid receptor RXR-alpha (Homo sapiens) (P19793 whole entry, looked up): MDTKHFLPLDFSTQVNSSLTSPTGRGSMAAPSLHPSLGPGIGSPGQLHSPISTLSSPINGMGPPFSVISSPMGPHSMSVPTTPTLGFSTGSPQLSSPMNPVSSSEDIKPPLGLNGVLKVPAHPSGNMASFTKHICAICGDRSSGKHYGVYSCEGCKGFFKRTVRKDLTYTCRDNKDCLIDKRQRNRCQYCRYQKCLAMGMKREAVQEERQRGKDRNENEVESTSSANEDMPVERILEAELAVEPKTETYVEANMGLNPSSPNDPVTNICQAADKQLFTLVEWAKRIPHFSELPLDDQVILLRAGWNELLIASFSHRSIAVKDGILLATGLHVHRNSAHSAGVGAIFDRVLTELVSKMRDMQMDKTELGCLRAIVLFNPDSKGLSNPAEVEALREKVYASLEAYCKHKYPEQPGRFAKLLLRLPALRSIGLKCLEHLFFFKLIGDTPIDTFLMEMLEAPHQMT

The AC50 is the midpoint of the concentration-response curve, whichever way the signal moves. As to `CO/N=C(/C(=O)OC)c1ccccc1COc1ccccc1C`, the AC50 with THRB (gene 7068) [1] is 23.1 µM (active). For the same molecule, the result (in assay [2]; with THRB (gene 7068) [3]; in assay [4]; in assay [5]) was inactive.
